An excerpt weighted towards active compounds, which were near 1.6% of everything screened.
Giardia killer = kills Giardia lamblia; 340,000 compounds, 0.15% hits; Giardia lamblia trophozoite viability; AID 540267; activity change, % at 7.66 µM, hits read low; in the data active means activity change below about -80%; inconclusive means between about -30% and that limit;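 further: parasites exposed to compound for two days anaerobically before the ATP read; on the % scale 0 is the no-effect control and ±100 the full control effect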
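ATP-content bioluminescence gauges trophozoite survival. Cells (100/well) receive compound and incubate anaerobically for 48 hrs at 37 deg C; detection reagent follows for 15-30 min at room temperature.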
RXFP1 antag = blocks the human relaxin receptor RXFP1 | AID 1259400 | 350,000 compounds, 0.59% hits | HEK293-RXFP1, relaxin-stimulated cAMP HTRF, 30 min; hits give low values | activity change, negative = inhibition, % at 57.5 µM;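 active means activity change of -60% or lower, but not beyond a set lower limit; inconclusive means change between -60% and -40%, or beyond the set limit; inactive means change above -40%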; further: on the % scale 0 is the no-effect control and ±100 the full control effect
Target sequence (Q9HBX9 whole entry, looked up): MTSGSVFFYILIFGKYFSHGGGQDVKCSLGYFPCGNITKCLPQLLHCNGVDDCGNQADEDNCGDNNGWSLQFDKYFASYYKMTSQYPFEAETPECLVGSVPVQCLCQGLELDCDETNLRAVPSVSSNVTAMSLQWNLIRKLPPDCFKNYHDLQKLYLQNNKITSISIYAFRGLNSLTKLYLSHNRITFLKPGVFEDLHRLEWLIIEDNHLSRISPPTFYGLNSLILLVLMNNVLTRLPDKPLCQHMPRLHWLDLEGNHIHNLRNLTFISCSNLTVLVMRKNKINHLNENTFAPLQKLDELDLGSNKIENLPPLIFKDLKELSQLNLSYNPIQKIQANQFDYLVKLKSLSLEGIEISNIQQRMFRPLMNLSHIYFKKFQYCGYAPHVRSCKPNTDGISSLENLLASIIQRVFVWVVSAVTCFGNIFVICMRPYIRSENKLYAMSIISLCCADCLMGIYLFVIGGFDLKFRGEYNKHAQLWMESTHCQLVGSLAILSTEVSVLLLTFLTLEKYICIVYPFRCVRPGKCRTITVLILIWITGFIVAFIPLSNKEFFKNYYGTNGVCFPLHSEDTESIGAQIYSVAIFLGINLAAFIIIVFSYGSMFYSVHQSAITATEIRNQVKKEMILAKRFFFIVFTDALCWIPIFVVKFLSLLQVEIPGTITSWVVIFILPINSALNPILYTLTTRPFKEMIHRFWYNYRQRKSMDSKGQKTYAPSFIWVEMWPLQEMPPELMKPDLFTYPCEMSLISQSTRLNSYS
gsp agonist = activates gsp, the McCune-Albright syndrome mutation. 340,000 compounds, 0.13% hits. Potency, µM (top dose mostly 76.9 µM), for inactives: at the highest dose activation (cAMP increase), actives largely listed as activators. AID 624287. gsp mutant cells, cAMP HTRF, 30 min; active means well fitted activation curve with a large enough effect; inconclusive means small, poorly fitted or top-dose-only effect, or another doubt; inactive means no such curve, though single readings can be large or run the other way; cell line not stated here;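 further: phosphodiesterase inhibitor Ro 20-1724 added with compounds to block cAMP breakdown; potency means the concentration at half of the fitted maximal effect; nearly all actives have a fitted effect of over 60% in size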
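Cells in DMEM/10% FBS with G418 were pretreated with compounds in DMSO plus […] (300 uM stock) for 30 min at 37C. cAMP was measured by HTRF (cAMP-d2 plus anti-cAMP antibody-K) after 30 min at room temperature.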
RXFP1 ag = activates the human relaxin receptor RXFP1. Q9HBX9. HEK293T-RXFP1 cAMP TR-FRET, 30 min; response scale: percent of porcine relaxin response, buffer zero. Potency, µM (highest dose often 57.5 µM), without a hit: top-dose activation, usual class: activators. 370,000 compounds, 0.3% hits. AID 2676; active means well fitted activation curve with a large enough effect; inconclusive means small, poorly fitted or top-dose-only effect; further: potency means the concentration at half of the fitted maximal effect; on the % scale 0 is the no-effect control and ±100 the full control effect; nearly all actives have a fitted effect of over 60% in size
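cAMP rise read by TR-FRET after 30 min, 37C compound exposure (up to 58 uM) in RXFP1-transfected HEK293 cells with Ro 20174 present. EC50 from Hill-equation fits, with 29 nM porcine relaxin as 100% and buffer as basal.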
gsp antagonist = antagonists of gsp mutant (McCune-Albright syndrome). 340,000 compounds, 0.4% hits. gsp-mutant cells, cAMP HTRF, 30 min. Potency, µM (doses to about 76.9 µM), for inactives: at the highest dose activity change, negative = inhibition, actives largely listed as inhibitors; calls by dose curve; cell line not stated here;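 further: intracellular cAMP measured with PDE inhibitor Ro 20-1724 present during compound exposure; potency means the concentration at half of the fitted maximal effect; on the % scale 0 is the no-effect control and ±100 the full control effect; nearly all actives have a fitted effect of over 65% in size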
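G418-selected cells were plated in DMEM/10% FBS for 16-24 h at 37C, then treated with compounds plus the PDE inhibitor […] (300 uM solution added) for 30 min at 37C. Intracellular cAMP was measured by HTRF after 30 min lysis at room temperature.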
Coupling enz = counter-screen for Giardia aldolase inhibitors: coupling enzyme system | coupling enzyme system counterscreen, AmpLite Red fluorescence | activity change, negative = inhibition, % at 58.2 µM, hits read low | 290,000 compounds, 0.67% hits; in the data active means activity change below about -30%; further: on the % scale 0 is the no-effect control and ±100 the full control effect
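Counterscreen of the coupled detection system alone, without aldolase: glyceraldehyde-3-phosphate coupling enzymes plus AmpLite Red readout. Compounds at 57.5 uM final, 10 min RT preincubation, 20 min RT reaction, fluorescence 525/598 nm.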
The depositor's hits bear a star; ? = inconclusive; / = no result shown; [ ] = dose if it differs, or a comment.

SMILES	Giardia killer	RXFP1 antag	gsp agonist	RXFP1 ag	gsp antagonist	Coupling enz
Cc1nc(SCC(=O)c2c(N)n(C3CC3)c(=O)[nH]c2=O)[nH]c(=O)c1CCO	3	0	?	1%	15%	/
CCS(=O)(=O)CCn1c([N+](=O)[O-])cnc1C	-86*	14	/	-1%	-1%	1
COc1cc(C2C(C#N)=C(C)NC(C)=C2C#N)cc(OC)c1OC	-1	0	8.9µM*	1%	11%	-2
CCn1c(=S)[nH]c2nc3c(cc2c1=O)CCCC3	15	15	8.9µM*	?	16%	0
CC(C)Cn1c(SCC(=O)NC(=O)NC2CCCC2)nc2ccccc21	10	-66*	-23%	1%	?	0
CCOC(=O)C1=C(Cc2ccc(F)cc2)C(=O)c2ccccc2C1=O	6	-19	6%	-1%	-1%	-57*
CCO[C@H]1OC(C(=O)N2CCN(Cc3ccc4c(c3)OCO4)CC2)=C[C@@H](C(C)(C)C)[C@@H]1CCCO	1	/	/	3%	7.9µM*	1
CC1(C(=O)N/N=C/c2c(F)c(F)c(F)c(F)c2F)CC1(Cl)Cl (stereo not given)	0	-68*	-5%	/	-18%	/
COc1ccc(Br)cc1CNC(=O)c1cc2n(n1)CCCN(Cc1ccc(C)cc1)C2=O	/	-4	/	1%	/	/
CCOc1cc(CNc2ccc(O)cc2)cc(Br)c1OCc1ccccc1F	13	-21	0%	0%	-18%	-56*
O=C(N/N=C/c1ccc([N+](=O)[O-])o1)c1cc(-c2ccncc2)nc2ccccc12	-11	-2	?	-1%	1%	1
COc1cc2sc(C)nc2c2ccccc12	-4	9	5%	0%	0%	-32*
CCOC(=O)C1CCN(C(=O)c2cc(S(=O)(=O)N(C)C)ccc2N2CCCC2)CC1	12	-18	?	7%	-21%	/
C#Cc1cccc(NC(=O)c2ccc3c(c2)C(=O)N(Cc2cccnc2)C3=O)c1	-15	-88*	33%[15.4 µM]	-1%	40µM*	/
O=C1C(Cl)=C(N2CCN(c3ccccc3[N+](=O)[O-])CC2)C(=O)c2ccccc21	-12	/	-18%	2%	-2%	-41*
Cc1ccc(S(=O)(=O)c2nc(-c3ccco3)oc2N2CCC(C)CC2)cc1	-8	-63*	-5%[15.4 µM]	-4%	-5%	/
Cc1cc(C(=O)Nc2nc3c(s2)CCCC3)cs1	-2	-3	1%	-2%	-7%	-9
CC1CCN(S(=O)(=O)c2ccc3c4c2CC(=O)N4CC(C)S3)CC1 (stereo not given)	17	0	18%	2%	8%	-33*
CCn1c(C)cc(/C=C2/SC(=S)NC2=O)c1C	-1	10	-21%	-2%	5%	3
CN(C)CCCN1c2ccc3ccccc3c2Sc2cccc(Cl)c21	-5	-24	24%	/	6%	/
CCN(CC)C(=O)c1cc([N+](=O)[O-])cc2c1-c1ccc([N+](=O)[O-])cc1C2=C(C#N)C#N	-19	15	2%	5%	-12%	-34*
CCOC(=O)c1cc(-c2ccccc2)n(CCC(=O)Nc2ccc(C(F)(F)F)cc2)c1C	/	-67*	/	1%	/	/
O=C(CSc1ncc2c(n1)-c1ccc(Cl)cc1N(Cc1ccccc1)S2(=O)=O)Nc1ccc(F)c(F)c1	/	-7	/	12%	/	/
COc1ccccc1NC(=O)c1ccc(COc2ccccc2OC)o1	-15	-3	-6%	1%	1%	0
O=C(NCCc1ccccc1Cl)c1ccc(Cn2c(=O)c3cccn3c3cccnc32)cc1	/	9	/	22µM*	/	/
SMILES	Giardia killer	RXFP1 antag	gsp agonist	RXFP1 ag	gsp antagonist	Coupling enz
CCn1c(C)nc2cc(S(=O)(=O)N3CCCCC3)ccc21	11	7	-24%	1%	-16%	1
Nc1nc(NCc2ccc(Cl)cc2)c2[nH]cnc2n1	-5	/	/	/	/	/
Cc1ccc(C)c(NC(=O)CSc2nc(=O)n(Cc3ccccn3)c3c2CCC3)c1	/	/	/	-1%	/	/
C=CCNC(=O)/C(C#N)=C/c1ccccc1Cl	-10	-3	-1%[15.4 µM]	1%	1%	3
CN(CC(=O)Nc1ccc(F)cc1)CC(=O)N1CCc2ccccc21	-1	-11	0%[15.4 µM]	1%	-7%	/
N#C/C(=C\Nc1ccc2cn[nH]c2c1)c1nc(-c2ccc(Cl)cc2)cs1	-11	-19	-5%[15.4 µM]	-1%	19%	-35*
COc1oc(=O)c2cc(N)ccc2c1Cl	/	/	/	/	/	1
O=C(COC(=O)/C=C/c1ccc([N+](=O)[O-])cc1)Nc1ccc(F)cc1	4	1	14%	-1%	6%	/
COc1ccc(-c2nn(-c3ccccc3)cc2/C=N/NC(=O)c2cccc(S(=O)(=O)Nc3ccccc3Cl)c2)cc1	-13	-7	12%	-1%	?	-3
Cc1nnc(NC(=O)CSc2cn(Cc3ccccc3)c3ccccc23)s1	-6	-8	16µM*	0%	-13%	-1
Cc1ncc([N+](=O)[O-])n1C	/	6	/	/	/	/
O=C1NC(=S)S/C1=C/c1ccc(N2CCOCC2)o1	-15	-28	29%	0%	?	-51*
COc1ccc([C@]23Cc4ccccc4C(O2)c2c(cc(-c4ccccc4)oc2=O)O3)cc1	/	/	/	-1%[11.5 µM]	/	-9
COC(=O)c1c(NC(=O)C2CCCCC2C(=O)O)sc2c1CCCCC2 (stereo not given)	-7	-3	26%[15.4 µM]	12%	-27%	17
COc1ccc(-c2c(C(=O)O)nc3ccccc3c2C(=O)O)cc1	-17	5	15%	2%	3%	-34*
Cn1c(N)c(C(=O)CSc2nc(N)cc(=O)[nH]2)c(=O)n(C)c1=O	-14	-11	17%	15%	6%	5
Cc1cc(=O)[nH]c(SCC(=O)c2c(N)n(C)c(=O)n(C)c2=O)n1	-19	13	25µM*	?	36%	1
CCN(CC)c1ccc(NC(=O)COC(=O)CCC(=O)c2cccs2)cc1	-17	-2	3%	-2%	-6%	/
COC(=O)c1ccc(Cl)cc1NC(=O)N1CC=C(c2c[nH]c3ccccc23)CC1	/	-14	/	-1%	/	/
CCc1ccc(CN(C)C(=O)c2cc(COc3cccc4cnccc34)on2)cc1	-3	0	-27%	3%	35µM*	-1
Cn1ncc([N+](=O)[O-])c1C(=O)N/N=C/c1cccc([N+](=O)[O-])c1	-11	-4	22%[15.4 µM]	11%	-2%	-35*
Cc1ccc(NC(=S)Nc2cccc3cnccc23)cc1C	10	-10	0%[15.4 µM]	3%	-12%	-44*
CO[C@@H]1COC(=O)CCC[C@@H](C)[C@H](OC)COC(=O)[C@H](Cc2ccccc2)NC(=O)C/C=C\[C@H]1C	/	/	/	/	/	1

Screening data deposited in PubChem BioAssay by National Center for Advancing Translational Sciences (NCATS).
